Screening results: PubChem, National Center for Advancing Translational Sciences (NCATS)
BAZ2B block = blocks human BAZ2B. Q9UIF8. Potency, µM (highest dose often 114 µM), for the others: at the highest dose activity change, negative = inhibition, hits mostly inhibitors. actives 4.4% (n = 360,000). AlphaScreen BAZ2B-H3K14Ac peptide displacement; note: % is set by controls: 0 for no effect and ±100 for the full control effect; nearly all actives have a fitted effect of over 60% in size
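In this displacement format the biotinylated H3(5-23) peptide acetylated at Lys14 serves as ligand at 50 nM, with BAZ2B at 50 nM in PBS pH 7.4 containing 0.01% Tween-20. Donor and acceptor beads are 10 ug/mL final.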
PLK1 PBD inh = blocks phosphopeptide binding to human PLK1 polo-box domain; P53350; Plk1 PBD binding of FITC phosphopeptide, fluorescence polarization; Potency, µM, inactives show max response, negative = inhibition, most hits filed as inhibitors; actives 2.8% (n = 360,000); AID 720504; note: series mostly up to about 57 µM; % is set by controls: 0 for no effect and ±100 for the full control effect; nearly all actives have a fitted effect of over 65% in size
Sfp PPTase inh = Sfp phosphopantetheinyl transferase inhibition; Q9F4F7; Biochemical Sfp PPTase activity, qHTS; Potency, µM, inactives show largest response in the series, negative = inhibition, actives largely listed as inhibitors; actives 3.5% (n = 310,000); AID 1490;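 note: the enzyme is Sfp with the accession as filed and its product quenches rhodamine fluorescence; 0% = enzyme reaction without inhibitor and -100% = no enzyme wells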
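Fluorescence-quenching assay with 15 nM Sfp, 5 uM rhodamine-CoA and 12.5 uM BHQ-2-labelled ybbR peptide in pH 7.6 Hepes/MgCl2 buffer. Enzyme was pre-incubated with compound for 15 min at room temperature. Rate was taken from the 30-min fluorescence change (525/598 nm).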
G9a block = inhibitors of human histone lysine methyltransferase G9a. Q96KQ7. G9a H3K9 monomethylation, AlphaScreen, 2 h. Potency, µM (titrated, usually from 102 µM), for the others: at the top dose activity, negative = inhibition, actives largely listed as inhibitors. actives 8.8% (n = 350,000). AID 504332; note: % is set by controls: 0 for no effect and ±100 for the full control effect; nearly all actives have a fitted effect of over 75% in size
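Compounds were preincubated with 20 nM G9a for 15 min, after which biotinylated H3K9 peptide (500 nM) and SAM (20 uM) started a 2 h room-temperature reaction. Monomethylated product was quantified by antibody-based AlphaScreen chemiluminescence.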
JMJD2A Tudor inh = JMJD2A Tudor domain (human) inhibition; O75164; AlphaScreen JMJD2A-Tudor / H3K4me3 peptide binding; Potency, µM (titrated, usually from 114 µM), without a hit: top-dose activity change, negative = inhibition, usual class: inhibitors; actives 4.4% (n = 390,000); note: % is set by controls: 0 for no effect and ±100 for the full control effect; nearly all actives have a fitted effect of over 50% in size
HP1b binding inh = blocks HP1-beta chromodomain binding to methylated histone tails; P83916; AlphaScreen HP1-beta / biotin-H3K9me3 peptide binding; Potency, µM (series often up to 114 µM), for inactives: at the highest dose activity change, negative = inhibition, most hits filed as inhibitors; actives 0.56% (n = 390,000); AID 540317; note: nearly all actives have a fitted effect of over 70% in size
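HP1-beta protein (50 nM final) preincubated 30 min at room temperature with biotinylated H3(1-18)K9me3 peptide (50 nM) in PBS pH 7.4, 0.01% Tween-20, then compound added for 30 min. AlphaScreen streptavidin donor/nickel chelate acceptor beads (10 ug/mL final), 30 min dark, luminescence read.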
* hit, by the source's call; ? = inconclusive; . = no result given; ! = a repeat was not active; [ ] = remark or other dose. An excerpt weighted towards active compounds, which were near 12% of everything screened. Calls come from the whole dose curve; as a rule, active = well fitted curve in the direction sought with a large enough effect; inconclusive = small, poorly fitted or top-dose-only effect, or another doubt; inactive = no such curve, though single readings can be large; an effect the other way counts as inactive or inconclusive. Potency is the fitted concentration of half-maximal effect.

SMILES | BAZ2B block | PLK1 PBD inh | Sfp PPTase inh | G9a block | JMJD2A Tudor inh | HP1b binding inh
O=C(CSc1ccc(F)cc1)Nc1nnc(-c2ccco2)o1 | 35µM* | -14% | . | 1%[0.501 µM] | ? | 38%
CCNc1nc(NCC)n2c(SCC(=O)Nc3ccc(CC)cc3)nnc2n1 | -33% | 6.7µM* | . | 2.5µM* | ? | ?
CCc1nnc(NC(=O)[C@@H]2CCCN2C(=O)c2cccs2)s1 | . | . | . | . | -8% | 54%
CN(C)C=Nc1ccc([N+](=O)[O-])c2ccccc12 | . | -2% | . | . | . | .
O=C(Nc1cccc(NC(=O)c2nccc3ccccc23)c1)c1ccco1 | -22% | -5% | 1% | 45µM* | -30% | 1%
CC(=O)N1N=C(c2cccs2)CC1c1ccco1 (stereo not given) | -2% | 1% | 13% | 0% | -10% | 19%
CN(C)c1ccc(NC(=O)CN2CCN(CC(=O)Nc3ccc(F)cc3)CC2)cc1 | ? | -5% | 14% | 25µM* | -5%[57.1 µM] | -13%
COc1cc2c(cc1OC)C1=NC(=O)CN1C(SCc1ccc(C)cc1)=N2 | 79µM* | -7% | -7% | ? | -13%[57.1 µM] | 14%
CN1CCN(/N=C/c2nc(-c3ccccc3Cl)n3ccccc23)CC1 | -9% | -6% | 14% | 28µM* | -31% | -11%
CCc1cc(=O)[nH]c(SCc2nc(-c3cccc(Cl)c3)no2)n1 | 8% | . | . | ? | 6% | 30%[57 µM]
CC(C)(C)OC(=O)N1CCC[C@H]1C(=O)OCC(=O)Nc1cc(S(C)(=O)=O)ccc1Cl | 6% | 6% | . | -9%[12.7 µM] | -15% | 27%
O=C(Cn1cc(S(=O)(=O)c2ccccc2)c(=O)c2cc(Cl)ccc21)Nc1ccc2c(c1)OCO2 | 0% | . | . | -5%[59 µM] | -1% | 38%
COc1ccc(OC)c(CNC(=O)C2COc3ccccc3C2)c1 (stereo not given) | -14% | . | . | 8%[59 µM] | -6% | 9%[57 µM]
S=C1NC2=C(CCCC2)C2(CCCCC2)N1 | -4% | -7% | 10% | 7.1µM* | -8% | 30%
CCOC(=O)C(=NCCCN1CCOCC1)NNc1cccc(C(F)(F)F)c1 | ? | -13% | -13% | 50µM* | -33% | -18%
COc1ccccc1-c1nc(N2CCOCC2)c2ccccc2n1 | . | . | -6% | 4%[0.501 µM] | . | .
CCOc1nc(NC(=O)NS(=O)(=O)Oc2ccccc2)nc(-c2ccccc2)n1 | -10% | . | . | -7%[59 µM] | -16% | 8%
CCCCNC(=O)C(c1ccc(OCC(=O)OC)c(C(=O)OC)c1)N(Cc1ccccc1)C(=O)CCCCCN1C(=O)NC(c2ccc(-c3ccccc3)cc2)C(C(=O)OCc2ccccc2)=C1C (stereo not given) | . | . | 1% | . | . | .
Cc1csc(=Nc2cccnc2)n1Cc1ccco1 | 45µM* | -13% | -10% | -38% | -19% | -10%
Clc1ccc(CN2CCCCCC2)cc1 | ? | -7% | 1% | 13µM* | 1.8µM* | ?
CCSc1cnc(-c2ccccc2)n1CC | ? | 4% | 15% | 50µM* | -31% | 9%
COC(=O)c1ccc(C)c(NC(=O)c2ccc(Cl)c([N+](=O)[O-])c2)c1 | -11% | 30µM* | -3% | -4%[59 µM] | -24%[57.1 µM] | ?
Cc1occc1-c1nnc(SCC(=O)c2ccc(F)cc2)n1Cc1ccco1 | 50µM* | -8% | ? | 10µM* | -30% | -3%
CCOC(=O)N1CCC(Nc2c(NCCN3CCN(Cc4ccccc4)CC3)c(=O)c2=O)CC1 | 0% | 0% | 5% | 33%[59 µM] | -12% | 19%
CCC(C)N(C)C1CCN(C(=S)Nc2cccc(SC)c2)CC1 (stereo not given) | -12% | -27% | 56µM* | ? | -25% | 16%
SMILES | BAZ2B block | PLK1 PBD inh | Sfp PPTase inh | G9a block | JMJD2A Tudor inh | HP1b binding inh
COc1cccc(C(=S)N2CCCC2)c1OC | 5% | 24µM* | 50µM* | 8.9µM* | -2% | ?
Cc1ccc(F)cc1NC(=O)CSCc1nc2sc(C)c(C)c2c(=O)[nH]1 | -2% | ? | . | 40µM* | -22% | 12%
O=C(CSc1nnc(-c2ccccc2Cl)o1)N1CCCc2ccccc21 | 16% | . | . | -25%[59 µM] | 10% | 46%
CCOc1ccc(NC(=O)c2cc3c(-c4ccccc4F)nn(C)c3s2)cc1 | . | . | . | 23%[59 µM] | -9% | 48%
COC(=O)c1cc(Nc2cc(C)c3c(O)cccc3n2)cc(C(=O)OC)c1 | -17% | -4% | 2% | -4% | -13% | 31%
O=C(NCc1ccco1)C1CCCN1C(=O)Nc1ccc(Cl)cc1 (stereo not given) | . | 12µM* | 19% | 2% | 14µM* | -4%
COc1ccc(C(=O)Nc2ccccc2C(=O)N2CCOCC2)cc1Br | -4% | 27µM* | 2% | . | -4% | 25%[57 µM]
COc1cccc(CN2CCNC(=O)C2CC(=O)NCC2CCOCC2)c1 (stereo not given) | 0% | -10% | 1% | 50µM* | -12% | 40%
C#CCOCCOCCOCCNc1nc(N2CCN(C(=O)[C@H](CCCCN)n3cc(C(N)[C@H](C)CC)nn3)CC2)nc(N2CCN(C(=O)[C@H](CCC(=O)O)n3cc(C(N)[C@H](C)CC)nn3)CC2)n1 (stereo not given in full) | 79µM* | -10% | ? | ? | 50µM* | 44%
O=C(C1CCCN(S(=O)(=O)c2ccccc2)C1)N1CCCCC1 (stereo not given) | -2% | -5% | 13% | . | -14% | 30%
Cc1ccc(N2CC(NC(=O)C(=O)c3c[nH]c4ccccc34)CC2=O)cc1C (stereo not given) | 13% | -7% | . | 1% | 3% | 16%
COc1ccc(C(=O)NCCn2cc(SCC(=O)NCC3CCCO3)c3ccccc32)cc1 (stereo not given) | -7% | -14% | 5% | . | -7% | 27%
CC(=O)Nc1ccc(NC(=O)C(C)OC(=O)C2CCCCC2)cc1 (stereo not given) | 2% | -10% | . | 2%[12.7 µM] | -14% | 15%
CC1CCN(CCOCCSc2ccc(Cl)cc2)CC1 | 50µM* | -15% | -19% | . | 7.1µM* | ?
CCN(C(=O)c1cnc(N2CCN(c3ncccn3)CC2)c2ccccc12)c1cccc(Cl)c1 | 0% | 2% | 40µM* | 0% | -6% | 48%
C#CCSC1=C(C#N)C(c2cccs2)C(C(=O)OCC)=C(C)N1 (stereo not given) | 19% | -23% | 28µM* | 1%[12.7 µM] | -9% | 38%
